# VDR inhibitor: vitamin D3 receptor (human) inhibition | 400,000 tested, 0.93% active | VDR-SRC2-3 peptide fluorescence polarization, 2 h | Potency, µM, without a hit: max response, negative = inhibition, most hits filed as inhibitors
#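 Signal is fluorescence polarization, reporting how far test compounds block the interaction of VDR with the SRC2-3 coregulator peptide after a 2 h room-temperature incubation.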
# Sfp PPTase inh: Sfp phosphopantetheinyl transferase inhibition; Biochemical Sfp PPTase activity, qHTS; Q9F4F7; Potency, µM, for the others: largest response in the series, negative = inhibition, most hits filed as inhibitors; 310,000 tested, 3.5% active; AID 1490;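 further: the enzyme is Sfp with the accession as filed and its product quenches rhodamine fluorescence; 0% = enzyme reaction without inhibitor and -100% = no enzyme wells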
#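 With Hepes-Na pH 7.6 buffer containing 10 mM MgCl2, Sfp (15 nM) modified BHQ-2-YbbR (12.5 uM) using rhodamine-CoA (5 uM). Two reads 30 minutes apart at 525/598 nm yielded each well's rate.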
# mIDH1 inhibitor: blocks human mutant IDH1 R132H enzyme | O75874 | IDH1-R132H enzyme, NADPH consumption, diaphorase/resazurin fluorescence | Potency, µM (titrated, usually from 76.6 µM), inactives show at the top dose activity change, negative = inhibition, hits mostly inhibitors | 390,000 tested, 0.093% active | AID 602179; further: nearly all actives have a fitted effect of over 65% in size
#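 IDH1-R132H (0.5 ug/mL dispensed) in pH 7.5 Tris buffer was preincubated 30 min with compound, then given a substrate mix of 0.016 mM NADPH and 2 mM alpha-KG for 80 min at room temperature; remaining NADPH was read by diaphorase/resazurin fluorescence.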
# PLK1 PBD block: blocks phosphopeptide binding to human PLK1 polo-box domain | Potency, µM, for the others: max response, negative = inhibition, usual class: inhibitors | P53350 | Plk1 PBD binding of FITC phosphopeptide, fluorescence polarization | 360,000 tested, 2.8% active | AID 720504; further: series mostly up to about 57 µM; nearly all actives have a fitted effect of over 65% in size
# Target sequence (P53350 whole entry, looked up, the tested form may be a part): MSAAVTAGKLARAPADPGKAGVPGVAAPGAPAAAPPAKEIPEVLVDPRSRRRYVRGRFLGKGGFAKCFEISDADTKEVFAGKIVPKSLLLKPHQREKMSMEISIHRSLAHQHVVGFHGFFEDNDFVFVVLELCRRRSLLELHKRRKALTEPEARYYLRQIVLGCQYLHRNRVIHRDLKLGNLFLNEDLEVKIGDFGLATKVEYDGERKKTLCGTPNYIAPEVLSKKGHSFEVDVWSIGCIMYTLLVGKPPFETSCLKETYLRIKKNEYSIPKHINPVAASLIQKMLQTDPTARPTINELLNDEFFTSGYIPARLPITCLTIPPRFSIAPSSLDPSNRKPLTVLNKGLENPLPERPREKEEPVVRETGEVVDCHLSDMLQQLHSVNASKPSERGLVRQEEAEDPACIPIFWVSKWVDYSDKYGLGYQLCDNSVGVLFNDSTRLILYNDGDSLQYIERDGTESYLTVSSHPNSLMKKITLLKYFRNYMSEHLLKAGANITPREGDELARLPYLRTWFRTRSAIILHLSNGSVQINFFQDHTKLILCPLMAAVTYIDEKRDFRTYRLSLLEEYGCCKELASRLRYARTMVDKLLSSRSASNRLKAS
# TrxR1 inh: blocks rat thioredoxin reductase 1; O89049; recombinant rTrxR1, NADPH fluorescence consumption, selenite substrate; Potency, µM (titrated, usually from 114 µM), for inactives: at the top dose activity change, negative = inhibition, most hits filed as inhibitors; 390,000 tested, 1% active; further: nearly all actives have a fitted effect of over 65% in size
#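 Rat TrxR1 (90 nM in the dispensed reagent) was pre-reduced with 400 uM NADPH for 5 min at room temperature, then incubated with compound for 15 min. After 400 uM selenite was added, NADPH fluorescence (Ex 340/Em 450 nm) was followed for 8 min.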
# TrxR1 substrate: is turned over as a substrate by rat TrxR1 | O89049 | purified TrxR1 substrate turnover, NADPH consumption readout | Potency, µM (titrated, usually from 114 µM), for inactives: at the highest dose activity change, negative = substrate turnover | 390,000 tested, 0.01% active; further: nearly all actives have a fitted effect of over 50% in size
#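 Rat TrxR1, dispensed at 90 nM, was prereduced with 400 uM NADPH (final) for 5 min at ~22 deg C, then incubated with compound 15 min before 400 uM selenite. A first-read NADPH fluorescence drop versus no-compound background flagged substrates.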
# Numbers without * were called inactive; ? = inconclusive; . = no result given; [ ] = another dose, or the depositor's remark. This is a sample that favours compounds with a hit; in the whole collection about 5.2% have one here. The call rests on the fitted dose curve; in most records, active means well fitted curve in the direction sought with a large enough effect; inconclusive means small, poorly fitted or top-dose-only effect, or another doubt; inactive means no such curve, though single readings can be large; an effect the other way counts as inactive or inconclusive. Unless noted, on the % scale 0 is the no-effect control and ±100 the full control effect; potency means the concentration at half of the fitted maximal effect.
SMILES,VDR inhibitor,Sfp PPTase inh,mIDH1 inhibitor,PLK1 PBD block,TrxR1 inh,TrxR1 substrate
CCC(C)Nc1nc(-c2ccc3c(c2)NC(=O)CO3)cs1 (stereo not drawn),-18.9%,?,11.9%,29.9µM*,-8.9%,-13.2%
COc1ccc(C(=O)CCN2CCN(c3ccccc3OC)CC2)cc1,?,50.1µM*,3.6%,-23.1%,14.1µM*,0.1%
CN(C)C(=O)NC(Nc1cccc([N+](=O)[O-])c1)C(Cl)(Cl)Cl (stereo not drawn),-22.1%,16.1%,-3.0%,29.9µM*,-0.6%,-2.8%
O=C(CN1C(=O)CC(c2ccco2)Sc2ccccc21)Nc1ccc(Br)cc1 (stereo not drawn),-3.0%,.,-6.2%,.,11.0%,1.2%
COCCN(CCOC)S(=O)(=O)c1ccc(C(=O)Nc2nnc(CSC)o2)cc1,-20.2%,?,-3.5%,?,14.4%,-0.7%
Cc1nn(-c2ccc(N3CCCC3)nn2)c(C)c1CCC(=O)Nc1ccc(F)cc1F,4.4%,.,30.6%,.,12.3%[57.1 µM],-0.2%[57.1 µM]
Cc1cccc(N2CC(C(=O)Nc3nc4ccc(S(C)(=O)=O)cc4s3)CC2=O)c1C (stereo not drawn),-10.3%,-2.6%,-5.8%,?,22.6%,2.7%
COC(=O)C(CCSC)NS(=O)(=O)c1ccccc1Br (stereo not drawn),1.3%,15.7%,.,.,-4.5%,-3.3%
CNC(=O)C1(c2ccccc2)CCCCC1,.,.,-1.3%,-3.1%,.,.
CC(=O)[C@@H]1[C@@H](C(=O)c2ccc(F)cc2)[C@]2(C(=O)Nc3ccccc32)[C@H]2C=Cc3cc(F)ccc3N12,0.6%,20µM*,-4.8%,-20.2%,-32.3%,-1.4%
O=C(Cc1ccc(Cl)cc1)NNC(=O)c1cnccn1,-18.5%,8.0%,2.2%,29.9µM*,-1.3%[57.1 µM],13.3%[57.1 µM]
O=[N+]([O-])c1ccc(Oc2ncccn2)cc1,12.3%,.,12.7%,-13.3%,12.5%[57.1 µM],-4.4%
Cc1csc[n+]1CC(=O)c1ccccc1,.,.,.,.,11.9%,-3.1%
C=CCc1cc(OC)ccc1OCCOCCN1CCc2ccccc2C1,0.8%,35.5µM*,5.2%,-9.2%,8.6%,5.4%[57.1 µM]
Oc1cc(-n2cccn2)c(O)cc1-n1cccn1,5.6%,5.01µM*,0.1%,?,9.3%[2.29 µM],-0.1%[57.1 µM]
O=C(CCC(=O)Nc1ccc(Cl)cc1Cl)N/N=C/c1ccc([N+](=O)[O-])o1,11.6%,16.2%,11.1%,-8.1%,11.2µM*,-5.4%
COc1ccccc1NC(=O)c1cc2cc(Br)ccc2oc1=N,89.1µM*,?,8.7%,-8.5%,8.1%,-3.9%
CCc1ccccc1NC(=O)NNC(=O)CCc1ccc(OC)cc1,11.1%,25.9%,-8.2%,-5.7%,34.7%,4.9%
O=C(/C=C/c1ccccc1)NC(NC(=S)Nc1ccc(Cl)cc1Cl)C(Cl)(Cl)Cl (stereo not drawn),?,6.8%,-4.4%,13.4µM*,?,-5.9%
COc1cc(OC)cc(C2=Nn3c(nnc3-c3ccccc3O)SC2)c1,.,2.6%,.,.,.,.
O=C(O)c1cc(N/N=C/c2ccc(N3CCOCC3)s2)ccc1Cl,-28.1%,56.2µM*,1.6%,?,-32.7%,-11.5%
CCC1C(C#N)=C(N)OC2=C1C(=O)CC(C)(C)C2 (stereo not drawn),9.0%,0.5%,3.8%,-11.4%,-13.7%,-9.0%
COC1=C(Nc2ccc(O)cc2)C(=O)c2ccccc2C1=O,25.1µM*,?,4.0%,-11.4%,?,-3.5%[57.1 µM]
O=S(=O)(NCCCCNS(=O)(=O)c1cccc2cccnc12)c1cccc2cccnc12,.,.,.,.,19.7%,1.0%
Cc1ccc(NC(=O)CN(C)C(=O)COc2ccc(Br)cc2)cc1,.,.,1.7%,-7.9%,.,.
SMILES,VDR inhibitor,Sfp PPTase inh,mIDH1 inhibitor,PLK1 PBD block,TrxR1 inh,TrxR1 substrate
COC(=O)c1c(NC(C)=O)sc(C)c1C,-4.1%,6.1%,19.8%,-10.0%,11.1%,0.0%
CCOc1ccc(-n2c(Cc3ccccc3)nnc2SCc2nc(-c3cccs3)no2)cc1,-6.0%,.,15.2%,.,21.3%,-3.9%
CCOC(=O)N1CCN(C(=O)CSc2nc(-c3cccc(C)c3)ns2)CC1,?,35.5µM*,5.1%,6.7µM*,10.5%,-5.0%
CCOC(=O)N1CCC(NC(=O)CS(=O)(=O)Cc2nc(-c3ccc(OC)cc3)oc2C)CC1,?,1.7%,5.7%,21.2µM*,21.6%[57.1 µM],4.7%[57.1 µM]
CC(C)(C)n1nnnc1C(c1ccccc1)N1CCN(C(=O)c2ccco2)CC1 (stereo not drawn),.,.,.,-11.5%,.,.
Cc1ccnc2ccc(F)cc12,.,.,.,.,1.4%,1.2%
COc1ccc(NC(=O)c2sc3nc(N4CCOCC4)c4c(c3c2N)CC(C)(C)OC4)c(OC)c1,-22.3%,-14.7%,-1.7%,-15.0%,18.7%,51.5%
NC(=O)SCC(=O)Nc1ccc(Cl)c(Cl)c1,?,?,-2.5%,0.5%,0.6%,-12.4%
O=C(/C=C\c1ccc(-c2ccccc2)o1)c1ccccc1,-13.8%,11.2µM*,13.8%,-3.1%,10µM*,-7.0%
CC(C)c1cc(Nc2cccc(O)c2)cc(C(C)C)c1O,.,22.4µM*,.,.,.,.

# Screening data deposited in PubChem BioAssay by National Center for Advancing Translational Sciences (NCATS).
